# Assay results from PubChem BioAssay.
# Where “and” joins values, the source holds several entries; their conditions need not be identical. Equal values may be shown once. Results filed as inconclusive are left out. Where a structure was tested more than once in an assay, its records may differ in their call. Calls of active or inactive are those of the source.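 How the source made its calls, unless noted: active means normalized viability below 100% at a tested concentration; inactive means the rest.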
# Experiments:
# [1] = viability loss in pontine glioma line – cell-based, SU-DIPG-XVII, MIPE5.0, CellTiter-Glo, qHTS, dose response (AID 1347060; cut-off not given, nearly all actives have AC50 up to about 26 µM;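 on AC50: cells exposed to compound for 48 hours before viability readout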); conditions: CellTiter-Glo ATP luminescence
# [2] = viability loss in pontine glioma line – cell-based, JHH-DIPG-1, MIPE4.0, CellTiter-Glo, qHTS, dose response (AID 1347062; cut-off not given, nearly all actives have AC50 up to about 27 µM;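 on AC50: cells exposed to compound for two days before readout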); conditions: JHH-DIPG-1 viability, CellTiter-Glo ATP luminescence
# [3] = viability loss in pontine glioma line – cell-based, SU-DIPG-IV, MIPE4.0, CellTiter-Glo, qHTS, dose response (AID 1347063; cut-off not given, nearly all actives have AC50 up to about 30 µM;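 further: compound exposure lasted 48 hours before the viability readout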); conditions: CellTiter-Glo ATP luminescence
# [4] = viability loss in pontine glioma line – cell-based, SU-DIPG-XIII, MIPE5.0, CellTiter-Glo, qHTS, dose response (AID 1347064; cut-off not given, nearly all actives have AC50 up to about 23 µM;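 on AC50: cells exposed to compound for 48 hours before the viability read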); conditions: CellTiter-Glo ATP luminescence
# [5] = viability loss in pontine glioma line – cell-based, SU-DIPG-XXV, MIPE5.0, CellTiter-Glo, qHTS, dose response (AID 1347065; cut-off not given, nearly all actives have AC50 up to about 26 µM;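 further: cells exposed to compound for 48 hours before ATP readout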); conditions: CellTiter-Glo ATP luminescence
# [6] = growth inhibition of DIPG cells – cell-based, MIPE4.0 library, CellTiter-Glo luminescence, qHTS (AID 1347066; cut-off not given, nearly all actives have AC50 up to about 30 µM;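 further: cells exposed to compound for 48 hours before readout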); conditions: SU-DIPG-VI viability, CellTiter-Glo ATP luminescence
# [7] = JHH-DIPG-1 glioma cell viability, MIPE5.0 library, CellTiter-Glo luminescence, qHTS (AID 1347067; cut-off not given, nearly all actives have AC50 up to about 26 µM;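 further: cells exposed to compound for 48 hours before readout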); conditions: JHH-DIPG-1 glioma viability, CellTiter-Glo ATP luminescence
# [8] = growth inhibition of DIPG cells – cell-based, MIPE5.0 library, qHTS (AID 1347068; cut-off not given, nearly all actives have IC50 up to about 30 µM;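 on IC50: cells exposed to compound for 48 hours before viability readout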); conditions: SU-DIPG-XXV viability
# [9] = viability loss with induced miR-34 in A549 – imaging, A549 dox-inducible miR-34, nuclei and caspase counts, primary screen (AID 1347080;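 active means compounds whose cell count with miR-34 switched on is under 0.7 times the count with it off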); conditions: A549 miR-34 inducible, Hoechst nuclei count, 48 h
# [10] = MELAS cybrid and Rieske KO viability enhancers – cell-based, MELAS cybrids, Rieske KO mouse fibroblasts, CellTiter-Glo, primary screen (AID 1508586;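 active means mean z-score across replicates of 1.96 or higher in either the MELAS or the Rieske mutant cell line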;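 further: z relative to plate mean and SD of compound and empty wells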); conditions: low glucose
# [11] = liver-stage malaria parasite load reduction – cell-based, known kinase inhibitor set, luminescence, hepatoma host viability (AID 624392; call rule not given here;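 further: infected cells incubated roughly two days before readout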); conditions: Plasmodium liver stage in hepatoma cells, luciferase luminescence, concentration not given here; liver cell % of control: measured here: host liver cell viability; parasite % of control: stronger effect = lower value
# [12] = compounds altering HSF1 focus formation in cells – imaging, Selleck Cancer Library (AID 1347162; in the data active means plate-normalised HSF1 focus index below about 0.46); conditions: human cells, HSF1 nuclear foci imaging, at 10 µM; SSMD: measured here: HSF1 foci SSMD mean; cell count: measured here: cell number; plate-normalised HSF1 focus index: stronger effect = lower value
# [13] = drug combination growth inhibition, ovarian cancer – cell-based, oncology-focused library, rucaparib conditional, profiling panel (AID 1508598); conditions: patient-derived ovarian cancer cells, CellTiter-Glo viability, 144 h, stronger effect = lower value
# [14] = stronger effect = lower value, cell number ratio, induced over uninduced
# [15] = measured here: relative caspase fold change +Dox/-Dox
# [16] = measured here: total cells with miR-34 induction, stronger effect = lower value
# [17] = measured here: total cells without miR-34 induction
# [18] = MELAS cybrid survival, CellTiter-Glo 48 h, stronger effect = higher value
# [19] = Rieske KO mouse fibroblast survival, CellTiter-Glo 72 h
smiles,measurement,setting,value
CNC(=O)c1ccc(N2C(=S)N(c3cnc(C#N)c(C(F)(F)F)c3)C(=O)C23CCC3)cc1F,outcome,[1],inactive
same,AC50,[2],0.935 µM (active)
same,AC50,[3],1.32 µM (active)
same,outcome,[4],inactive
same,outcome,[5],inactive
same,AC50,[6],18.7 µM (active)
same,outcome,[7],inactive
same,outcome,[8],inactive
same,fold change,[9]; [14],0.909 (inactive)
same,fold change,[9]; [15],0.701
same,cell count,[9]; [16],9240
same,cell count,[9]; [17],10200
same,z-score,[10]; [18],-0.228 (inactive)
same,z-score,[10]; [19],0.855
C=CC(=O)Nc1cc2c(Nc3ccc(F)c(Cl)c3)ncnc2cc1C#CC(C)(C)N1CCN(C)CC1,liver cell % of control,[11],44% and 49.4% and 70.7%
same,parasite % of control,[11],0.362% (inactive) and 1.83% (inactive) and 6.99% (inactive)
same,AC50,[1],2.95 µM (active)
same,AC50,[2],5.26 µM (active)
same,AC50,[3],1.87 µM (active)
same,AC50,[4],4.68 µM (active)
same,AC50,[5],5.9 µM (active)
same,AC50,[6],5.9 µM (active)
same,AC50,[7],4.17 µM (active)
same,IC50,[8],7.42 µM (active)
OCCNC1CCCc2c1[nH]c1ccc(-c3ccccc3)cc21 (stereo unspecified),AC50,[1],18.6 µM (active)
same,AC50,[2],26.4 µM (active)
same,AC50,[3],20.9 µM (active)
same,AC50,[4],13.2 µM (active)
same,AC50,[5],10.5 µM (active)
same,AC50,[7],10.5 µM (active)
COc1ccc(/C=C\c2cc(OC)c(OC)c(OC)c2)cc1O,AC50,[1],0.00662 µM (active)
same,AC50,[2],0.00833 µM (active)
same,outcome,[3],inactive
same,AC50,[4],0.0186 µM (active)
same,AC50,[5],0.0105 µM (active)
same,AC50,[7],0.0105 µM (active)
same,IC50,[8],0.0148 µM (active)
same,fold change,[9]; [14],1.24 (inactive)
same,fold change,[9]; [15],0.571
same,cell count,[9]; [16],1250
same,cell count,[9]; [17],1010
same,SSMD,[12],0.749
same,cell count,[12],6590
same,plate-normalised HSF1 focus index,[12],1.05 (inactive)
Cc1cc(OCCCS(C)(=O)=O)cc(C)c1-c1cccc(COc2ccc3c(c2)OC[C@H]3CC(=O)O)c1,outcome,[1],inactive
same,outcome,[2],inactive
same,outcome,[3],inactive
same,outcome,[4],inactive
same,outcome,[5],inactive
same,outcome,[7],inactive
same,outcome,[8],inactive
CC(C)(C)c1cnc(CSc2cnc(NC(=O)C3CCNCC3)s2)o1,liver cell % of control,[11],42.1% and 45.4% and 53.6%
same,parasite % of control,[11],0.331% (inactive) and 0.54% (inactive) and 1.3% (active)
same,AC50,[1],0.118 µM (active)
same,AC50,[2],0.166 µM (active)
same,AC50,[3],0.264 µM (active)
same,AC50,[4],0.833 µM (active)
same,AC50,[5],0.742 µM (active)
same,AC50,[7],1.18 µM (active)
same,IC50,[8],0.934 µM (active)
same,fold change,[9]; [14],0.966 (inactive)
same,fold change,[9]; [15],1.56
same,cell count,[9]; [16],1470
same,cell count,[9]; [17],1520
same,SSMD,[12],0.418
same,cell count,[12],7130
same,plate-normalised HSF1 focus index,[12],1.03 (inactive)
same,z-score,[10]; [18],0.429 (inactive)
same,z-score,[10]; [19],-1.89
same,viability,"[13]; at 0.000305 µM, OCI-C5x cells, with rucaparib 10 µM, 100% = cells with rucaparib alone",114% (inactive)
same,viability,"[13]; at 0.000305 µM, OCI-C5x cells, without rucaparib",105% (inactive)
same,viability,"[13]; at 0.000305 µM, OCI-P5x cells, with rucaparib 20 µM, 100% = cells with rucaparib alone",112% (inactive)
same,viability,"[13]; at 0.000305 µM, OCI-P5x cells, without rucaparib",111% (inactive)
same,viability,"[13]; at 0.00122 µM, OCI-C5x cells, with rucaparib 10 µM, 100% = cells with rucaparib alone",108% (inactive)
same,viability,"[13]; at 0.00122 µM, OCI-C5x cells, without rucaparib",104% (inactive)
same,viability,"[13]; at 0.00122 µM, OCI-P5x cells, with rucaparib 20 µM, 100% = cells with rucaparib alone",103% (inactive)
same,viability,"[13]; at 0.00122 µM, OCI-P5x cells, without rucaparib",106% (inactive)
same,viability,"[13]; at 0.00488 µM, OCI-C5x cells, with rucaparib 10 µM, 100% = cells with rucaparib alone",100% (active)
same,viability,"[13]; at 0.00488 µM, OCI-C5x cells, without rucaparib",103% (inactive)
same,viability,"[13]; at 0.00488 µM, OCI-P5x cells, with rucaparib 20 µM, 100% = cells with rucaparib alone",110% (inactive)
same,viability,"[13]; at 0.00488 µM, OCI-P5x cells, without rucaparib",104% (inactive)
same,viability,"[13]; at 0.0195 µM, OCI-C5x cells, with rucaparib 10 µM, 100% = cells with rucaparib alone",108% (inactive)
same,viability,"[13]; at 0.0195 µM, OCI-C5x cells, without rucaparib",98.5% (active)
same,viability,"[13]; at 0.0195 µM, OCI-P5x cells, with rucaparib 20 µM, 100% = cells with rucaparib alone",105% (inactive)
same,viability,"[13]; at 0.0195 µM, OCI-P5x cells, without rucaparib",110% (inactive)
same,viability,"[13]; at 0.0781 µM, OCI-C5x cells, with rucaparib 10 µM, 100% = cells with rucaparib alone",108% (inactive)
same,viability,"[13]; at 0.0781 µM, OCI-C5x cells, without rucaparib",100% (active)
same,viability,"[13]; at 0.0781 µM, OCI-P5x cells, with rucaparib 20 µM, 100% = cells with rucaparib alone",101% (inactive)
same,viability,"[13]; at 0.0781 µM, OCI-P5x cells, without rucaparib",104% (inactive)
same,viability,"[13]; at 0.313 µM, OCI-C5x cells, with rucaparib 10 µM, 100% = cells with rucaparib alone",94.4% (active)
same,viability,"[13]; at 0.313 µM, OCI-C5x cells, without rucaparib",97% (active)
same,viability,"[13]; at 0.313 µM, OCI-P5x cells, with rucaparib 20 µM, 100% = cells with rucaparib alone",95.6% (active)
same,viability,"[13]; at 0.313 µM, OCI-P5x cells, without rucaparib",85.8% (active)
same,viability,"[13]; at 1.25 µM, OCI-C5x cells, with rucaparib 10 µM, 100% = cells with rucaparib alone",9.76% (active)
same,viability,"[13]; at 1.25 µM, OCI-C5x cells, without rucaparib",9.99% (active)
same,viability,"[13]; at 1.25 µM, OCI-P5x cells, with rucaparib 20 µM, 100% = cells with rucaparib alone",22.5% (active)
same,viability,"[13]; at 1.25 µM, OCI-P5x cells, without rucaparib",14% (active)
same,viability,"[13]; at 5 µM, OCI-C5x cells, with rucaparib 10 µM, 100% = cells with rucaparib alone",12% (active)
same,viability,"[13]; at 5 µM, OCI-C5x cells, without rucaparib",10.8% (active)
same,viability,"[13]; at 5 µM, OCI-P5x cells, with rucaparib 20 µM, 100% = cells with rucaparib alone",20.3% (active)
same,viability,"[13]; at 5 µM, OCI-P5x cells, without rucaparib",11% (active)
